In all, about 110,000 compounds were measured (“z-score”: median about -0.1, highest 2% from about 2 on). The full list was thinned out, with the highest values kept by preference. Active and inactive are the calls of the source.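 Rule for the calls: active = z-score in the third read window above 3 or below -3; inactive = the rest.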
Target: Metabotropic glutamate receptor 8 (Rattus norvegicus) (UniProt P70579)
Test: rat mGluR8 modulators via GIRK flux, primary screen, cell-based, thallium flux, HTS (AID 488969)
Conditions: HEK293 rat mGluR8, GIRK (G protein-gated inwardly rectifying potassium channel) thallium flux, FluoZin2; at 10 µM; stronger effect = higher value; submaximal glutamate (EC20) added with thallium

Chain of Metabotropic glutamate receptor 8 (Rattus norvegicus) (P70579 whole entry, looked up): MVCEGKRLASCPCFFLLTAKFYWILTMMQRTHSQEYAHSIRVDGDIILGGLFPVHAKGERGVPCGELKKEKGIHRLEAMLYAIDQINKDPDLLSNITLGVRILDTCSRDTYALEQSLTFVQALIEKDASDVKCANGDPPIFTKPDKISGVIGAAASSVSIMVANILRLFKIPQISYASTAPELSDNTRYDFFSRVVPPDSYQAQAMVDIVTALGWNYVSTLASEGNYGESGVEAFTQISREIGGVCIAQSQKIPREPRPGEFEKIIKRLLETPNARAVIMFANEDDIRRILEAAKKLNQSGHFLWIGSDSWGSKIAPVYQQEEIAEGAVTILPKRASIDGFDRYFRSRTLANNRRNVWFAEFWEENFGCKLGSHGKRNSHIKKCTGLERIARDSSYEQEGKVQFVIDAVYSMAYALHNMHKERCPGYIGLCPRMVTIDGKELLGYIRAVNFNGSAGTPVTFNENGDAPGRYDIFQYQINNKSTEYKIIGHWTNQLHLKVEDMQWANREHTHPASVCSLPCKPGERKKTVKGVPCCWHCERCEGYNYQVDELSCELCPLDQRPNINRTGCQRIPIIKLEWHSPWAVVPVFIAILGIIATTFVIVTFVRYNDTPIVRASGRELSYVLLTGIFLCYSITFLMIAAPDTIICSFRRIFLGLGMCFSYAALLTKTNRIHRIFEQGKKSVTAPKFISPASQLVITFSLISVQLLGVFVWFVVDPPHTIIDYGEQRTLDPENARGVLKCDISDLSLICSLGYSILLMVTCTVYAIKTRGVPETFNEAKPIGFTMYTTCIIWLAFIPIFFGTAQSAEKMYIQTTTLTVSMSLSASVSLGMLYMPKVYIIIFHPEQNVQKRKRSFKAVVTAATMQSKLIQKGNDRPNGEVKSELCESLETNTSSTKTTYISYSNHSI

Compound	z-score
Cc1cc(NC(=O)COc2ccccc2)n(-c2ccccc2)n1	-0.119
O=C(CCNc1cc(Cl)cc(Cl)c1)c1cccs1	0.0113
COC(=O)CSc1nc(NC#N)nc(NC(C)C)n1	-0.00648
O=C(c1ccc(Cl)c(S(=O)(=O)N2CCc3ccccc3C2)c1)N1CCN(c2ccccc2)CC1	-0.0565
Cc1ccc(N/C(SCc2ccccc2C)=C(/C#N)C(=O)NCc2ccco2)cc1C	-0.331
CC(=O)c1c(C)[nH]c(C(=O)Nc2ccc(Cl)c(S(=O)(=O)N3CCOCC3)c2)c1C	1.6
Cc1ccc(NC(=O)c2c(Cl)n(C)c3ccccc23)cc1	-0.377
COc1ccc(C(=O)NC(=S)NNC(=O)Cc2cccs2)cc1	0.741
Cn1c2ccccc2c(=O)c2c(=O)n(-c3ccccc3)c(C3CCCCC3)nc21	-1.31
Cc1nc(NC(=O)COc2ccccc2)sc1C(=O)Nc1ccccc1	-0.075
COC(=O)Nc1ccc(OCc2ccccc2)cc1	0.466
CCOC(=O)C1=C(C)NC(C)=C(C(=O)OCC)C1c1ccc(O)cc1	-0.238
COc1ccccc1NC(=O)COc1ccccc1	0.137
COc1cc(C)nc(N(C)S(=O)(=O)c2ccccc2Cl)n1	-0.0755
CCc1cccc(C)c1NC(=O)CCCC(=O)O	0.0858
CCN(CC)C(=O)/C(=C\c1cccc([N+](=O)[O-])c1)NC(=O)c1ccco1	-0.281
COC(=O)c1cc2ccccn2c2c(C(=O)OC)c(C(=O)OC)cc1-2	0.219
Cc1ccc(C)c(NC(=S)NNC(=O)c2csc(C(C)C)c2)c1	12 (active)
O=C(O)CCn1c(SCc2cccc3ccccc23)nc2ccccc21	2.1
CCCn1c(=N)n(CCOCCOCCn2c(=N)n(CCC)c3ccccc32)c2ccccc21	0.012
O=C(NC(=S)NCc1ccccc1)c1ccccc1F	1.93
CCOC(=O)C1CCCN(C(=O)c2sc3nc(C)nc(N(CC)CC)c3c2C)C1 (stereo not given)	-0.328

Compound	z-score
Cc1cccc(NC(=O)N(Cc2nc3ccccc3c(=O)[nH]2)C2CCCC2)c1	2.35
CC(C)=CC(=O)Nc1nnc(C)s1	0.00638
O=C(COC(=O)c1cccc(N2C(=O)c3ccccc3C2=O)c1)Nc1ccccc1	5.13 (active)
CCCCc1ccc(-c2csc(/C(C#N)=C/c3ccco3)n2)cc1	-0.275
Cc1ccc(-n2c(-c3ccc(Br)cc3)c[n+]3c2CCc2ccc4cccnc4c2-3)cc1	4.86 (active)
COCCCNC(=O)c1cc2c(=O)n(C)c3ccccc3c2n1C	-0.127
CCN(CC)CCCN1C(=O)c2oc3ccccc3c(=O)c2C1c1cccc(OC)c1OC (stereo not given)	0.625
CCOC(=O)N1CCN(/C=C(\C#N)c2nc3ccccc3s2)CC1	1.73
COc1ccccc1C(=O)NC(=S)NNC(=O)c1sc2ccccc2c1Cl	3.35 (active)
CCOc1ccc2nc(NC(=O)c3ccoc3C)sc2c1	-0.855
O=C(c1ccc(Br)o1)N1CCCc2ccccc21	-0.269
CCOc1c(OC(C)=O)ccc(/C=C/c2ccc3cccc(OC(C)=O)c3n2)c1[N+](=O)[O-]	-0.227
COc1cc(/C=C(\C#N)C(N)=O)ccc1OS(=O)(=O)c1ccc(C)cc1	-0.309
CCOC(=O)C(C)n1cnc2c1c(=O)[nH]c(=O)n2C (stereo not given)	-0.374
COC(=O)c1ccccc1NC(=O)c1cccc(NC(=O)CSCc2ccccc2)c1C	-0.0727
Cc1ccc(OCCCSc2ncccn2)cc1C	-0.106
O=C(Nc1cccc(C(=O)N2CCOCC2)c1)c1ncn[nH]1	-0.145
Cc1ccccc1Nc1nc(-c2sc(NC(=O)c3ccco3)nc2C)cs1	-0.239
Cc1ccccc1NC(=O)NCCc1nc2ccccc2[nH]1	-0.0805
Cc1csc(N(C(=O)c2ccc(S(=O)(=O)N(C)C)cc2)c2ccccc2)n1	0.4
CC(C)c1nc(C#N)c(NCCCn2ccnc2)o1	0.481
Cc1ccc2c(Cl)cc(Cl)c(OCC(=O)Nc3ccc(C)c(S(=O)(=O)N(C)C)c3)c2n1	2.31

Compound	z-score
O=C(COc1ccccc1)N1CCc2ccccc21	-0.0743
CCOCCn1c(CN(Cc2ccccc2)Cc2ccccc2)nc2c1c(=O)n(C)c(=O)n2C	0.389
c1ccc(CSc2ncnc3c2cnn3Cc2ccccc2)cc1	-0.473
CCC(C)NS(=O)(=O)c1ccc(NC(=O)c2ccc([N+](=O)[O-])cc2Cl)cc1 (stereo not given)	0.0866
CN(C)CCNC(=O)C1CCCNC1=O (stereo not given)	0.0264
C1=C(CCNCC2CC2)CCCC1	0.204
CNCCCC1Sc2ccccc2Oc2ccccc21 (stereo not given)	2.85
CC(C)C(=O)Nc1nnn(C)n1	9.51 (active)
CCN(CC)CCNC(=O)c1ccc(Cl)c(S(=O)(=O)Nc2ccccc2OC)c1	0.323
Cc1ccc(-c2cc(C(=O)N3CCCC3)no2)cc1	-0.457
C(/C=C/C=C/Nc1ccccc1)=Nc1ccccc1	16.2 (active)
Cc1ccc(NC(=O)COC(=O)C2CC2C)c(S(=O)(=O)N2CCCCC2)c1 (stereo not given)	2.07
Cc1ccc(NC(=O)N2CCC(C(=O)NCc3ccc(F)cc3)CC2)cc1	2.21
COc1ccc(/C(C)=N/NC(=O)c2ccc(CSc3cccc4cccnc34)cc2)cc1OC	-0.51
CCS(=O)(=O)Nc1ccc(-c2nnc(SCC(=O)c3ccc(NC(C)=O)c(OC)c3)o2)cc1	4.64 (active)
C/C(=N\NC(=O)c1csc(C)c1C)c1ccc(Cl)s1	3.54 (active)
CCCCOC(=O)c1ccc(NC(=S)NC(=O)c2c(Cl)cnn2C)cc1	11.2 (active)
COc1ccccc1CC(=O)N(CCC#N)CCC#N	-0.512
C=CCNC(=O)c1ccc(-c2nc(-c3ccccc3)cs2)cc1	0.133
Cc1cccc(-n2ncc3c(NCc4cccs4)ncnc32)c1	-0.705
S=c1nc[nH]c2c1sc1nc(-c3ccccc3)c3c(c12)CCCC3	7.83 (active)
COc1ccc(NC(=O)CSc2nnc(-c3ccccn3)n2Cc2ccco2)cc1OC	5.76 (active)

Compound	z-score
Cc1cccc(NC(=O)C2Cc3ccccc3CN2C(=O)OCc2ccccc2)c1C (stereo not given)	-0.188
Cc1ccc(CNC(=O)COc2ccccc2-c2ccccc2)cc1	-0.0564
CCCCCC[n+]1c(-c2ccc(Cl)cc2Cl)csc1Nc1ccccc1	-0.156
O=C1c2cccc3cc(Br)cc(c23)C(=O)N1Nc1ccc(Br)cc1	-0.252
Cc1cc(NC(=O)c2c(F)cccc2Cl)n(-c2nc3ccccc3[nH]2)n1	3.06 (active)
COc1ccccc1NC(=S)N/N=C/c1cccc(C)c1	0.651
Fc1ccccc1NC(=S)NN(Cc1ccccc1)c1ccccc1	5.03 (active)
O=C(COC(=O)C1CC2C=CC1C2)Nc1ccccc1 (stereo not given)	0.0334
CCc1cccc2c(C(=O)COC(=O)/C=C/c3ccc(O)c(OC)c3)c[nH]c12	0.418
Clc1cccc(-c2cc3nc4c(c(N5CCN(c6cnccn6)CC5)n3n2)CCCC4)c1	-0.109
CN1C(=O)c2ccccc2C(C(=O)NCC2CCCO2)C1c1c[nH]c2ccccc12 (stereo not given)	-1.14
CC(OC(=O)CN1C(=O)C2CCCCC2C1=O)C(=O)Nc1ncc(Cl)cc1Cl (stereo not given)	0.031
S=c1[nH]nc(-c2ccc3ccccc3n2)n1Cc1ccccc1	0.834
O=C(NC(=S)Nc1nc2c(s1)CCCC2)c1ccccc1	4.37 (active)
Cc1ccc(OCC(=O)Nc2cccc(S(=O)(=O)N3CCCCC3)c2)c([N+](=O)[O-])n1	0.216
CCOC(=O)C1CCCN(Cc2nc(N)nc(Nc3ccc(Cl)cc3)n2)C1 (stereo not given)	-0.508
Fc1cccc(Cl)c1CSc1nnc(COc2cccc3cccnc23)o1	-0.675
Nc1nonc1C(=O)NCCNCc1cc(Br)ccc1OCc1ccc(F)cc1	0.587
CC(C)=C1SC(N2CCN(c3cccc(C(F)(F)F)c3)CC2)=NC1=O	-0.205
COc1ccc(OC)c(C(=O)CSc2nccc(-c3ccc(Br)cc3)n2)c1	-0.268
CC(C)C(=O)NCCc1nc2ccccc2n1C	0.0935
COc1cc(OC)cc(C(=O)NNC(=O)NC2CCCCC2)c1	-0.0486

Compound	z-score
CC1CCN(C(=S)NCCc2ccccc2)CC1	-0.0312
C/C(=N\NC(=O)C(NC(=O)c1ccccc1)C(C)C)c1ccccc1 (stereo not given)	-0.068
COc1ccc(CCCc2nnc(SCC(=O)Nc3nc(C)cs3)n2C)cc1	0.338
CCOc1ccc(C(CC(=O)O)NC(=O)c2sc3ccccc3c2Cl)cc1 (stereo not given)	-0.958
CCC(C)(C(=O)NC1CCCCC1)N(C(=O)c1ccccn1)c1ccc(C)cc1 (stereo not given)	-0.103
CC(=O)N/C(=C/c1ccc(OS(=O)(=O)c2ccc(C)cc2)cc1)C(=O)NCCO	-0.101
O=c1c2cc(N3CCOCC3)ccc2[nH]c(=S)n1CCCN1CCCC1	-0.171
CCSc1nnc(NC(=O)CCc2ccccc2)s1	-0.278
CCOC(=O)/C(=C\Nc1ccc(OC(F)(F)F)cc1)Sc1ncc(C(F)(F)F)cc1Cl	-0.436
O=C(O)C1CC=CCC1C(=O)NCc1ccc2c(c1)OCO2 (stereo not given)	-0.618
COc1ccc(C(=O)NCCC2=CCCCC2)cc1OC	-0.214
CCN(CC)C(=O)CSCc1cnn(-c2ccccc2)c1-n1cccc1	0.216
COC(=O)c1ccc(C(C(=O)NCc2ccccc2)N(Cc2cccs2)C(=O)c2cnccn2)cc1 (stereo not given)	-0.245
COc1ccc(Nc2ccc(S(=O)(=O)N3CCCCC3)cc2[N+](=O)[O-])cc1Cl	0.547
Cc1cccc(NC(=S)NCCc2c[nH]c3ccccc23)c1	0.201
O=C(Nc1ccccc1)c1cnc2n(c1=O)CCS2	-0.146
COc1ccc(/C=N/NC(=O)CSc2nnc(CCCc3ccc(OC)c(C)c3)o2)cc1	-0.18
CCOC(=O)Cc1csc(NC(=O)c2ccc(OC)c(OC)c2)n1	0.0105
CCCn1c(SCC(=O)NC2CCCCC2C)n[nH]c1=O (stereo not given)	0.79
N=c1sccn1CC(=O)Nc1cccc2ccccc12	-0.00239
O=c1[nH][nH]c(-c2ccccc2)c1C=Nc1ccccc1	-0.278
O=C(Nc1ccccc1)Nc1ccccn1	0.139

Source: PubChem BioAssay AID488969 (Vanderbilt High Throughput Screening Facility, 2010)
